Results published in PubChem BioAssay (NCI).
Compounds without any hit were thinned out: in the full panel of roughly 83,000, 20% have a hit.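 For each line, cells grew in 96-well plates with the test compound present at a single concentration for 48 hours.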 Values without a mark were called inactive. Calls of active or inactive are those of the source.

System: KM12 colon
Assay: NCI-60 one-dose screen, 48 h (100 = growth as untreated, 0 = no growth, -100 = all killed)
Details: 10 µM unless noted
Method: Growth inhibition of the KM12 human tumor cell line is measured as a screen for anti-cancer activity. Cells are grown in 96 well plates and exposed to the test compound for 48 hours. Compounds are tested at a single concentration, which is 10^-5 M for most compounds. The reported endpoint is percent growth (GI% or GIPRCNT), where numbers from 0 - 100% represent growth inhibition, and numbers from -100% - 0 represent cell death. For example, a value of 40 represents 60% growth inhibition. A value of 0 means no net growth occurred over the course of the experiment. A value of -40 indicates 40% of cells at the beginning of the experiment died by the end of the experiment. A value of -100 means all cells are dead at the end of the experiment.
NCI-60 Human Tumor Cell Lines Screen was performed using the standard one-dose NCI protocol, which is described in more detail at https://dtp.cancer.gov/discovery_development/nci-60/default.htm.
Compounds with GIPRCNT values below 10 were considered active. Activity score was based on GIPRCNT using the following formula: […]
Score is 0 for GIPRCNT values of 100 or above, 50 for GIPRCNT values of 0, and 100 for GIPRCNT values of -100.

Row | SMILES | growth
1 | CCCc1nn(C)c2c(=O)[nH]c(-c3cc(S(=O)(=O)N4CCN(C)CC4)ccc3OCC)nc12 | 103%
2 | O=C1Nc2ccccc2C12Nc1cc(Cl)ccc1S2 (stereo not given) | 80.4%
3 | Clc1cccc(Cc2cn3cc(-c4ccccc4)nc3s2)c1 | 12.1%
4 | O=C(Nc1ccc(Cl)cc1)Nc1ccc(Oc2nncc3ccccc23)cc1 | -32.3% (active)
5 | Cc1cc(NC(=O)Nc2cc(Cl)ccc2C)no1 | 107%
6 | Cn1cc(-c2csc(-c3cn(C)c4ncccc34)n2)c2cc(Br)cnc21 | 83.1%
7 | Cc1c(NCc2nnc3n(Cc4ccccc4)c(=O)c4c5c(sc4n23)CCCC5)c(=O)n(-c2ccccc2)n1C | 98.8%
8 | CCCc1cccc(CCC)c1O | 112%
9 | O=C(CSc1nnc(Nc2ccccc2)s1)NCCc1ccc(F)cc1 | 111%
10 | COc1cc2cn3c4ccc(O)cc4nc(N)c3c2cc1OC | 37.9%
11 | Nc1ccccc1-c1ccc([N+](=O)[O-])cc1 | 24.1%
12 | CCS(=O)(=O)OCCCl | 115%
13 | COc1ccc2c(c1)nc(N)c1c3ccccc3cn21 | 63%
14 | CCOC(=O)c1c2c(c(C)n1Cc1ccc(OC)cc1)-c1nc(N)ncc1CC2 | 109%
15 | C[n+]1c2ccccc2c(NC2CCNCC2)c2[nH]c3ccccc3c21 | -11.4% (active)
16 | COc1cc(C2=NN(C(C)=O)C(c3ccc(OC(C)=O)cc3OC(C)=O)O2)c(OC(C)=O)c2ccccc12 (stereo not given) | 22.3%
17 | O=C(Cn1ccnc1)NC(c1ccccc1)c1ccccc1 | 103%
18 | Cc1cc(C(C)(C)c2cc(C)c(O)c(CN(C)C)c2)cc(CN(C)C)c1O | 101%
19 | Nc1nc(N)c([N+](=O)[O-])c(=O)[nH]1 | 111%
20 | O=C(CCc1nnc(SCc2ccccc2)s1)c1nc2ccccc2[nH]1 | 110%

Row | SMILES | growth
21 | O=C(N1CCC(CN=c2cc3n(-c4ccc(Cl)cc4)c4ccccc4nc-3cc2Nc2ccc(Cl)cc2)CC1)N1CC1 | -63.7% (active)
22 | Clc1ccc([C@@H]2C[C@@H]3Cc4cc(Br)c5ccccc5c4N2O3)c(Cl)c1 | 66.7%
23 | CCOC(=O)c1cc(-c2cccnc2)nc2c(Cl)cc(Cl)cc12 | 102%
24 | O=C(C(=O)N1CCOCC1)c1ccc(OC2OC(CO)C(O)C(O)C2O)cc1 (stereo not given) | 112%
25 | COc1ccc(-c2nn(-c3cccc(Cl)c3)cc2C2CC(c3ccccc3)=NN2C(C)=O)cc1 (stereo not given) | 96.4%
26 | COc1ccc(C2=NNC(c3cc(Cc4ccc(O)c(C5CC(c6ccc(OC)cc6)=NN5)c4)ccc3O)C2)cc1 (stereo not given) | 55.4%
27 | O=C(Oc1ccc[nH]c1=O)c1cccc(Cl)c1 | 104%
28 | CC[C@]1(O)CC2CN(CCc3c([nH]c4ccccc34)[C@@](C(=O)OC)(c3cc4c(cc3OC)N(C)[C@H]3[C@@](O)(C(=O)OC)[C@H](OC(C)=O)[C@]5(CC)C=CCN6CC[C@]43[C@@H]65)C2)C1 (stereo not given in full) | -7.67% (active)
29 | CCOC(=O)c1ccccc1OC(=O)NNc1ccccc1 | 55%
30 | CC1=C(C(=O)Nc2ccccc2)C(c2ccc3c(c2)OCCO3)NC(=O)N1 (stereo not given) | 100%
31 | Fc1ccc(-c2nnc(/C=C/c3cn(-c4ccccc4)nc3-c3ccccc3)o2)cc1 | 102%
32 | CC(CCC(=O)O)(NC(=O)c1ccc([N+](=O)[O-])cc1)C(=O)O (stereo not given) | 99.3%
33 | CCCCC(C#N)C(N)=O (stereo not given) | 119%
34 | CC(C)C(=O)Cc1cnccn1 | 112%
35 | COc1cc(C2NC(c3ccc(Cl)cc3)C(C)C(=NC(=O)c3cnccn3)C2C)cc(OC)c1OC (stereo not given) | 90.7%
36 | NC(N)=NC(N)=NCCCc1ccccc1 | 78.1% [100 µM]
37 | CCOC(Cc1c(N)[nH]c(=S)[nH]c1=O)OCC | 112%
38 | NCCCc1nnc(CCC(=O)c2nc3ccccc3[nH]2)o1 | 115%
39 | Nc1nonc1-c1nc2ccccc2n1CC(=O)Nc1ccc2c(c1)COC2=O | 64.4%
40 | CC(O)c1nc2c(c(=O)n(C)c(=O)n2C)n1C (stereo not given) | 113%
